Experimental data published in PubChem BioAssay (NCI).
This is part of a sample that, as a whole, favours compounds with a hit. Of some 83,000 tested, about 20% had one in any assay.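 Each cell line was grown in a 96-well plate and treated with one concentration of compound for 48 hours. Values below 10 were considered active.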 Values without a mark were called inactive. The source made the active and inactive calls.

Key:
Test in all cases: NCI-60 one-dose screen, 48 h (100 = growth as untreated, 0 = no growth, -100 = all killed)
Conditions in all cases: 10 µM unless noted
T-47D breast = test system: T-47D breast
BT-549 breast = test system: BT-549 breast
MDA-MB-435 melanoma = test system: MDA-MB-435 melanoma
SW-620 colon = test system: SW-620 colon
MCF7 breast = test system: MCF7 breast
HCT-116 colon = test system: HCT-116 colon
HCC-2998 colon = test system: HCC-2998 colon
KM12 colon = test system: KM12 colon

Compound	growth (T-47D breast)	growth (BT-549 breast)	growth (MDA-MB-435 melanoma)	growth (SW-620 colon)	growth (MCF7 breast)	growth (HCT-116 colon)	growth (HCC-2998 colon)	growth (KM12 colon)
CC(C)(C)n1cc(-c2ccnc(NCCNS(=O)(=O)c3cccc4ccccc34)c2)c(-c2cccc(F)c2)n1	-12.6% (active)	-80.9% (active)	-31.8% (active)	-26% (active)	-35% (active)	-87.2% (active)	-41.8% (active)	-14% (active)
COc1ccc2[nH]cc(-c3nc(-c4cn(C)c5c(Cl)nccc45)cs3)c2c1	11.6%	45%	6.78% (active)	-5.25% (active)	43.9%	43.9%	62%	32%
O=C(Cn1c(=O)sc2nc3ccccc3nc21)Nc1ncc(Cc2cccc(Cl)c2Cl)s1	81.6%	100%	101%	100%	91.6%	102%	101%	99.9%
CN(C)CC(=O)Nc1ccc2ncnc(Nc3ccc(Oc4cccc(C(F)(F)F)c4)c(Cl)c3)c2c1	48.6%	77.5%	61%	64.6%	41.6%	44.1%	23.7%	55.5%
CCOC(=O)c1c(NC(=O)c2ccc(C(C)C)cc2)sc2c(CN(C)C)c(O)ccc12	61%	89.7%	21.3%	-58.6% (active)	15.2%	4.82% (active)	-55.8% (active)	1.36% (active)
CC[C@]12C=CCN3CC[C@@]4(c5cc(NC(=O)CCC(=O)OCc6cn(Cc7ccc(F)cc7)nn6)c(OC)cc5N(C)[C@H]4[C@@](O)(C(=O)OC)[C@@H]1OC(C)=O)[C@@H]32	102%	108%	101%	104%	96.4%	96.3%	106%	103%
CC1(C)CCC(S(=O)(=O)c2ccc3c(c2)/C(=N\O)c2cc(S(=O)(=O)N4CCC(O)(c5cccc(C(F)(F)F)c5)CC4)ccc2-3)CC1	-83.4% (active)	-80.8% (active)	-93.5% (active)	-92.9% (active)	-70.9% (active)	-87.7% (active)	-82.9% (active)	-86.7% (active)
Cn1cc(-c2csc(-c3c[nH]c4ccc(Br)cc34)n2)c2cnccc21	-51.5% (active)	7.16% (active)	-92% (active)	-82.6% (active)	-68.6% (active)	-90.9% (active)	-76.5% (active)	-79.9% (active)
O=C1c2ccc3c4ccc5c6c(ccc(c7ccc(c2c37)C(=O)N1CCC[P+](c1ccccc1)(c1ccccc1)c1ccccc1)c64)C(=O)N(CCC[P+](c1ccccc1)(c1ccccc1)c1ccccc1)C5=O	41.1%	74%	0.931% (active)	24.5%	37.1%	46%	25.5%	10.5%
CCN1C(=O)N(CC)C2C1NN=c1s/c(=C\c3ccc(Cl)cc3Cl)c(=O)n12 (stereo not given)	58.8%	15.9%	-24.8% (active)	20.5%	14%	9.71% (active)	7.2% (active)	7.47% (active)
Cn1cc(-c2nc(-c3c[nH]c4ccncc34)cs2)c2ccccc21	12.4%	84.4%	-89.9% (active)	-47% (active)	4.55% (active)	-63.4% (active)	-52.3% (active)	18.7%
COc1ccc(C2=Nc3c/c(=C\c4c(O)[nH]c5ccc(Cl)cc45)ccc3=N2)cc1	53.7%	35.3%	-68.5% (active)	5.99% (active)	0.287% (active)	33.6%	35.5%	17.1%
CC(C)(C)n1cc(-c2ccnc(NCCCNS(=O)(=O)c3ccc(F)cc3)c2)c(-c2cccc(F)c2)n1	24.6%	50.2%	73.8%	22.4%	41.2%	37%	54.7%	40.9%
Oc1c(Cl)cc(Cl)c2ccc(Cn3cc(-c4cc(F)cc(F)c4)nn3)nc12	40.4%	70.9%	60.8%	4.81% (active)	34.4%	5.12% (active)	103%	102%
CN(Cc1ccc(C(F)(F)F)cc1)CC(O)C(=O)Nc1ccc(Cl)cc1 (stereo not given)	18.4%	56.1%	-4.56% (active)	-41.5% (active)	-23.4% (active)	-94.3% (active)	-48.2% (active)	-36.1% (active)
CCOC(=O)c1ccc2[nH]c(O)c(C(=Nc3ccc(N(C)C(=O)CN4CCN(C)CC4)cc3)c3ccccc3)c2c1	21.6%	-75.9% (active)	-42% (active)	-34.4% (active)	-63.9% (active)	-38.8% (active)	-55.2% (active)	-33.4% (active)
O=C(OCc1ccc2c(Cl)cc(Cl)c(O)c2n1)n1cncn1	36.1%	50.4%	27.9%	24.7%	23.2%	30.1%	54.4%	21.8%
COc1ccc(-c2nnc(-c3ccc4c(c3)nc(-c3ccncc3)n4C3CCCCC3)o2)cc1	30.8%	54.6%	75.9%	95.9%	65.6%	62.3%	88.8%	71.9%
O=C1N(Cc2ccccc2Cl)c2ccccc2C12NN=C(c1cccc(Cl)c1)S2 (stereo not given)	6.86% (active)	-20% (active)	2.22% (active)	9.59% (active)	1.43% (active)	9.78% (active)	-61% (active)	21.4%
CCCCC(=O)Nc1ncc(Cc2ccc(Cl)cc2)s1	56.4%	65%	0.64% (active)	37.7%	37.4%	53.6%	65.8%	38.8%
COc1ccc(OC)c(-c2c(C#N)c(-c3cccs3)nc3c2c(-c2ccccc2)nn3-c2ccccc2)c1	94.3%	121%	104%	93.9%	98.6%	91.7%	110%	105%
C=CC(=O)NCc1ccc(Nc2nccc(-c3ccc(N4CCCC4)c(C#N)c3)n2)cc1	71%	-10.3% (active)	10.1%	43.9%	14.3%	22.2%	71.3%	35.2%
C1=C(N2CCCC2)CCC1	104%	113%	95.1%	101%	91%	102%	110%	109%
Cc1ccc(Cc2cnc(NC(=O)c3cc(Br)cs3)s2)cc1	44.4%	37.1%	-16.5% (active)	42%	30.3%	32.9%	82.9%	47.3%
CCOC(=O)c1cc(-c2ccc([N+](=O)[O-])cc2)n(-c2ccc(C(=O)O)c(O)c2)c1C	38.2%	95.7%	50.6%	93.2%	53.9%	49.4%	98.9%	86.8%
COCCNC(=O)c1ccc(-c2nc3ccc4[nH]ncc4c3c3c2CCCC3)cc1	44.5%	10.3%	16.4%	11%	35.9%	13%	47.5%	19.7%
Cc1nn(-c2ccccc2)c(Oc2ccccn2)c1-c1nc2ccccc2s1	88%	95.4%	103%	105%	84%	91.5%	103%	87.6%
COc1ccc(/C=N/NC(=O)CCN2c3ccccc3Sc3ccccc32)cc1	81.5%	84.8%	8.72% (active)	57.4%	42.7%	69.4%	92.3%	53.8%
COc1ccc(C(=O)Nc2cccc(C3CC(=O)c4c(cc(OC)c(OC)c4OC)O3)c2)cc1 (stereo not given)	7.66% (active)	34.7%	-47.3% (active)	27.3%	15.2%	10.9%	64.9%	13.8%
COc1ccc(C(=O)Nc2ncc(Cc3cccc(Cl)c3)s2)cc1OC	3.79% (active)	50.7%	0.543% (active)	27.4%	11%	27.2%	16.9%	18%
